# Most compounds without a hit are left out; they make up all but 2.3% or so of the library.
# MIN6 prolif: MIN6 beta-cell proliferation induction; MIN6 cells proliferation, ATPlite luminescence, 48 h; cells starved in 0.2% serum; 100% = growth in 10% serum; hit rate 0.29% among 330,000; proliferation, % at 10 µM;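 active means compounds whose signal lies at least 3.5 SD above the mean of all wells on their plate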;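 further: 0% = DMSO-treated cells in low-serum medium and 100% = 10% serum control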
# H9c2 TAG inh: reduces triacylglycerol accumulation in H9c2 cells; Nile Red lipid (TAG) fluorescence; cells loaded with 200 µM oleic acid; inhibition, % at 12.5 µM; hit rate 0.66% among 230,000;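 active means pattern-corrected inhibition of lipid staining of at least 50% with the nuclear-stain viability signal not falling by more than 50%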;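 further: 0% = DMSO wells and 100% = triacsin C control wells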
# FAS-TE inh: blocks the thioesterase domain of human fatty acid synthase; AID 602261; recombinant FAS-TE, OMFH fluorogenic substrate, fluorescence endpoint; P49327; hit rate 0.67% among 360,000; inhibition, % at 15 µM;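 active means compounds whose normalised, plate-corrected inhibition of enzyme fluorescence in the single-dose primary screen is 50% or more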;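 further: 0% = DMSO with enzyme and 100% = substrate without enzyme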
# Calpain2 inh: inhibitors of pig calpain II. hit rate 0.37% among 220,000. purified calpain II, fluorogenic peptide substrate, 30 min. inhibition, % at 16 µM;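 active means inhibition above about 50%, limit read from the data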
# aDG glyco act: increases alpha dystroglycan glycosylation. Pro5-aDG cells, alpha-DG glycosylation AlphaScreen (IIH6); 0% Pro5, 100% B10-LARGE cell signal. activation, % at 10 µM. hit rate 0.22% among 360,000;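 active means activation of at least 8% versus controls, or a plate z-score of at least 8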;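 further: Pro5 are CHO cells carrying HIG-tagged alpha-DG that lacks glycosylation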
# H9c2 protect: modulators protecting cardiomyocytes from myocardial damage. hit rate 0.63% among 360,000. protection from H2O2 cell death, % at 20 µM. H9c2 cardiomyocytes, H2O2 injury protection, ATPLite, 2 h. AID 588492;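 active means compounds giving at least 50% protection of heart cells from peroxide-induced death in the single-dose screen, raw or plate-pattern-corrected value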;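 further: 0% = DMSO wells with peroxide and 100% = DMSO wells without peroxide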
# H9c2 TAG conf: triacylglycerol accumulation inhibition, confirmation | AID 651629 | shares compounds with H9c2 TAG inh | H9c2 lipid accumulation, Nile Red fluorescence; cells loaded with 200 µM oleic acid | hit rate 71% among 990 | inhibition, % at 12.5 µM;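 active means mean inhibition across replicates of 40% or more; inactive means mean inhibition below 40%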;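 further: plate controls were DMSO only wells for no effect and Triacsin C treated wells for full effect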
# * marks the source's active call; other numbers are inactive results; i = inactive; · = no result given; ! = not active in a repeat.
SMILES,MIN6 prolif,H9c2 TAG inh,FAS-TE inh,Calpain2 inh,aDG glyco act,H9c2 protect,H9c2 TAG conf
CCc1nnc(NS(=O)(=O)c2ccc(NC(=O)c3ccc([N+](=O)[O-])s3)cc2)s1,·,66.9*,-2.9,·,-0.1,-0.2,7.7
CCOc1ccc(CCNC(=O)CCc2nc(-c3ccc(C)cc3)no2)cc1OCC,-2.0,63.0*,-2.2,-12.4,-0.1,-8.2,45.3*
O=C(Nc1ccc(S(=O)(=O)N2CCOCC2)cc1)c1ccc([N+](=O)[O-])s1,-7.0,94.0*,-3.3,·,0.2,-19.6,89.2*
CCOc1cc2[nH]c(=O)n(CCCCC(=O)N3CCCCCC3)c(=O)c2cc1OCC,-2.9,63.1*,-7.2,-24.3,-0.1,4.6,35.0
COc1ccc(Nc2nc3ccccc3n3nnnc23)cc1,6.2,·,12.2,i,-0.1,32.1,·
CN(C)C(=O)c1ccc(Cc2cn(C)c3ccccc23)nc1,·,6.4,-6.1,·,-0.3,12.9,·
O=C(COC(=O)/C=C/c1ccc2c(c1)OCO2)NCc1ccc(F)cc1,·,0.9,-4.7,·,-0.3,-3.6,·
Cc1ccc(CN(C(=O)c2csnn2)C(C(=O)NC2CCCC2)c2ccc(C)o2)cc1 (centres undefined),-0.6,51.2*,9.0,5.8,0.3,26.2,42.5*
O=C1NC[C@H](CCCCN2C[C@H](Cc3ccccc3)N(CCC3CCCCC3)C(=O)C2=O)N(CCc2ccccc2)C1=O,·,·,17.4,·,-0.2,·,·
O=C(Oc1ccccc1Cl)C1CCN(C(=O)c2ccc(F)cc2)CC1,-0.6,5.3,0.6,·,0.1,-2.5,·
O=C1C(NS(=O)(=O)c2cccs2)=C(N2CCN(c3cccc(C(F)(F)F)c3)CC2)C(=O)c2ccccc21,-5.3,60.2*,16.1,-121.0,-0.5,-12.0,77.5*
Cc1cc(C)n2c(SCC(=O)Nc3ncc(C(F)(F)F)cc3Cl)nnc2n1,4.8,3.3,-2.3,28.1,-0.4,-6.0,·
Cc1cccc(-c2ccc3[nH]c4c(c3c2)CCN2C[C@@H]([C@H](C)O)[C@@H](N(C)C(=O)Nc3ccc(F)cc3)C[C@@H]42)c1,·,50.1*,16.4,·,0.8,9.5,47.7*
CC(C)[C@H](NC(=O)C1CCN(S(=O)(=O)c2ccc(F)cc2)CC1)C(=O)N1CCCCCC1,0.6,·,-1.8,·,2.5,2.6,·
Cc1noc(C)c1COc1ccc(C(=O)N2CCC(C(N)=O)CC2)cc1,-3.0,-3.9,-2.7,·,0.1,10.4,·
O=C(Nc1cccc2ncccc12)c1ccc(Cl)cc1,-2.9,70.6*,10.2,·,-0.3,-4.9,74.6*
CCOC(=O)c1cnn(-c2nc(-c3ccccc3)nc3c2COC(C)(C)C3)c1N,-4.0,53.7*,23.6,10.1,0.0,-0.6,20.2
CCOC(=O)CNS(=O)(=O)c1ccc(S(=O)(=O)NC2CC2)cc1,-0.6,18.1,-3.8,·,0.0,-3.2,·
COc1cc(NC(=O)c2nccn2C)cc(C(=O)Nc2cccc(C(F)(F)F)c2)c1,1.8,106.8*,-6.9,-48.0,-0.2,-9.4,25.9
O=C(COC(=O)c1cccc(F)c1)Nc1ccc(Cl)cn1,5.3,5.0,-9.0,·,-0.4,5.0,·
OC(c1cccc(Cl)c1)c1nc(-c2cc3ccccc3o2)cs1 (centres undefined),·,3.0,34.5,·,0.5,-14.4,·
COc1ccccc1CNC(=O)CN1C(=O)NC(c2ccccc2)(c2ccc(C)c(C)c2)C1=O (centres undefined),-7.2,53.5*,8.1,·,0.2,-7.1,35.9
COc1cc(C#Cc2c(-c3cncn3C)n(C)c3ccc(-c4ccc(OC)c(OC)c4)cc23)cc(OC)c1,-7.0,69.6*,27.5,·,3.6,29.3,68.7*
Cc1ccccc1N(C(=O)c1snc(C(N)=O)c1N)C(C(=O)NCC1CCCO1)c1ccc(N(C)C)cc1 (centres undefined),0.3,·,1.1,·,-0.2,14.2,·
Cc1ccc(Nc2nc(OC(C(F)(F)F)C(F)(F)F)nc(N3CCOCC3)n2)cc1,-1.9,99.9*,20.5,-8.9,0.9,-23.9,92.6*
SMILES,MIN6 prolif,H9c2 TAG inh,FAS-TE inh,Calpain2 inh,aDG glyco act,H9c2 protect,H9c2 TAG conf
COCC(=O)N(C)C[C@H]1N[C@@](C)(C(=O)OC)[C@H]2C(=O)N(Cc3ccccc3)C(=O)[C@@H]12,-3.6,-1.4,-13.1,·,0.0,4.2,·
CCOc1ccc(CCNC(=O)CCc2nc(-c3ccc(OC)cc3)no2)cc1OCC,0.3,52.3*,-13.6,-15.8,0.3,-3.8,38.8
C=CCOc1ccc(Cl)cc1-c1noc(-c2csc([C@H]3C[C@H](O)[C@@H](CO)O3)n2)n1,·,16.5,-10.5,·,-0.4,8.3,·
O=C(CSc1nc2[nH]ncc2c(=O)n1-c1ccccc1)NCCc1ccccc1,1.0,-21.3,-6.5,-17.1,-0.1,-1.6,·
COc1cccc(C(=O)Nc2ccccc2-c2ccccc2)c1,-0.1,-4.8,6.3,·,0.2,2.8,·
CO/N=C\CC(=O)Nc1ccc(Oc2ccccc2)cc1,-4.5,60.9*,-2.8,-15.6,-0.6,-9.1,81.5*
O=C(CN1CCN(C(=O)CNC(=O)c2ccc(N3CCCC3=O)cc2)CC1)Nc1cccc(F)c1,·,6.9,-9.0,·,-0.1,3.3,·
CCOc1cc(CNC(C)(C)C)ccc1OCC(=O)Nc1cccc(C(F)(F)F)c1,-6.1,52.1*,-3.4,21.7,0.3,8.1,63.3*
COCCNC(=O)C1(C)CCCN(C(=O)c2cccc(C#N)c2)C1 (centres undefined),·,-6.3,-7.0,·,-0.2,-0.9,·
CC(=O)N(c1ccccc1C)C1CCCC1,0.6,·,-7.0,-4.4,-0.2,18.8,·
COc1cc(C(=O)C(=O)N2CCN(c3ccc(C)cc3)CC2)cc2ccccc12,·,·,·,·,-0.1,·,·
COc1ccc(CN(C)C[C@@H]2OCCCC[C@H](C)Oc3ccc(NC(=O)Nc4ccc(F)cc4)cc3C(=O)N([C@H](C)CO)C[C@H]2C)cc1,·,62.8*,8.5,·,-0.1,5.5,46.9*
O=C(O)CC1(CC(=O)Nc2cc(C(F)(F)F)cc(C(F)(F)F)c2)CCCCC1,-1.8,93.8*,1.7,-0.6,-0.2,-2.7,-9.7
OCCN1CCN(CC(O)COc2ccc(C34CC5CC(CC(C5)C3)C4)cc2)CC1 (centres undefined),-5.9,63.4*,5.6,-32.7,-0.3,-13.9,37.2
CSc1cc(-c2ccccc2)n(Cc2c(Cl)cccc2Cl)c(=O)c1C#N,-2.6,58.0*,18.9,1.1,-0.3,-3.0,68.0*
CCCCOc1ccc(CSC2=NCCN2)cc1[N+](=O)[O-],-5.2,56.3*,-23.3,7.7,-0.2,-8.3,68.7*
COc1ccc(-c2cc(C(=O)Nc3cc(OC)cc(C(=O)Nc4cccc(C(F)(F)F)c4)c3)[nH]n2)cc1,-7.5,84.3*,4.1,-83.9,0.6,18.9,76.7*

# Compound activity: PubChem BioAssay, several laboratories
